Results from PubChem BioAssay.
Calls of active or inactive are those of the source. Rule as the data show it: active = parasite load remaining mostly below about 12% (no sharp cut-off); inactive = mostly above about 10%.

experiment: liver-stage malaria parasite growth inhibition, primary screen, cell-based, HepG2, luciferase luminescence, HepG2 viability (AID 624349);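 also: 100% = mean of DMSO negative control wells on the same plate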; settings: P. berghei liver stage in HepG2, luciferase luminescence, concentration not given here; parasite load remaining: stronger effect = lower value; viability: measured here: HepG2 viability without parasites

SMILES	parasite load remaining	viability [%]
NC(=O)Nc1cc(-c2ccccc2)sc1C(N)=O	74.4% (inactive)	163
O=C1Nc2ccccc2/C1=C\c1c(Cl)[nH]c2ccccc12	35% (inactive)	118
Cn1c(O)c(-c2[nH]c3ccccc3c2N=O)c2ccc(Br)cc21	27.7% (inactive)	171
O=C(Nc1cccc(Nc2cc(Nc3cccc(C(F)(F)F)c3)ncn2)c1)C1CC1	48.9% (inactive)	163
Nc1ncnc2c1cnn2-c1ccccc1	72% (inactive)	108
Ic1cccc(CSc2nnc(-c3ccncc3)o2)c1	20.8% (inactive)	98.7
O=C1NC(=NCc2cccs2)S/C1=C\c1ccc2ncccc2c1	27.7% (inactive)	96.3
CNc1cc2c(Nc3cccc(Br)c3)ncnc2cn1	49.2% (inactive)	157
N#CCCc1ccc2c(c1)-c1[nH]c3ccc([N+](=O)[O-])cc3c1CC(=O)N2	64.4% (inactive)	120
O=c1c(O)c(-c2ccc(O)c(O)c2)oc2cc(O)c(O)c(O)c12	32.1% (inactive)	88.8
O=C(c1ccccc1)c1ccc(N2CCOCC2)cc1O	40.6% (inactive)	74.9
NS(=O)(=O)c1ccc(N=Nc2c(O)[nH]c3ccc(Br)cc23)cc1	34% (inactive)	161
Nc1n[nH]c(N)c1N=Nc1ccc(O)cc1	23.7% (inactive)	93.1
COc1cc(Nc2ncc3ccn(-c4cccc(CCC#N)c4)c3n2)cc(OC)c1OC	50.6% (inactive)	164
CCCOc1ccc(/C=C2\SC(=O)NC2=O)cc1	54.3% (inactive)	111
N#C/C(=C(/N)Sc1ccccc1N)c1cccc(C(O)c2ccncc2)c1 (stereo not drawn)	49.2% (inactive)	70
N#Cc1cnc2cnc(NCc3cccnc3)cc2c1Nc1ccc(F)c(Cl)c1	47.9% (inactive)	84.2
CCCCc1c(-c2ccc(O)cc2)[nH]c2nccnc12	46.4% (inactive)	112
O=C1NC(=O)c2c1c1c3ccccc3[nH]c1c1[nH]c3cc(Br)ccc3c21	60.6% (inactive)	160
Nc1nc(Nc2ccc(S(N)(=O)=O)cc2)nn1C(=S)Nc1c(F)cccc1F	8.25% (active)	93.1
CC(=O)c1ccc(N2CCOCC2)cc1O	38.3% (inactive)	110
CN(C)c1ccc(/C=C2/C(=O)Nc3ccccc32)cc1	34.8% (inactive)	126
O=C(Nc1ccc(-c2cn[nH]c2)cc1)C1COc2ccccc2O1 (stereo not drawn)	48.6% (inactive)	62.7
O=C1Nc2ccc(Br)cc2/C1=C/c1cc2c([nH]1)CCCC2	44.1% (inactive)	66.2
O=C1C(Cl)=C(N2C(=O)CCC2=O)C(=O)c2ccccc21	34.2% (inactive)	76.3
CCCCn1c2ccc(O)cc2c2c3c(c(-c4ccccc4Cl)cc21)C(=O)NC3=O	56.2% (inactive)	74.7
COc1ccc(-c2cnc3c(-c4ccsc4)cnn3c2)cc1	16.9% (inactive)	67.4
Cc1ncc2ccccc2c1C#N	44.1% (inactive)	86.2
O=C(O)c1ccc2c3c1cccc3c(=O)n1c3ccccc3nc21	44% (inactive)	75.2
